MEKK2 WT-MEK5 – raises or lowers MEK5 binding to wildtype human MEKK2 PB1 domain | Q9Y2U5 | bead flow cytometry, Alexa488-MEK5 binding to MEKK2 WT; actives lie on both sides | AID 1531 | 1.1% of 290,000 active | binding response (% of control), % at 10 µM; in the data active = binding response below about 67% or above about 130%
UBC13 inh – inhibitors of human UBC13 polyubiquitin chain formation | TR-FRET | inhibition, % at 20 µM | 0.47% of 330,000 active; in the data active = inhibition above about 45%, passing the limit was not always enough
ATG4B inh – inhibitors of human ATG4B cysteine protease | Q9Y4P1 | ATG4B cleavage of LC3-PLA2, NBD-HPC fluorescence, 1 h | inhibition, % at 8.33 µM | 0.51% of 340,000 active; in the data active = inhibition above about 40%
MEKK3 PB1 HTS – MEKK3-MEK5 PB1 interaction, increase or decrease | binding response (% of control), % at 10 µM | 1.4% of 290,000 active | Q99759 | bead-based flow cytometry, Alexa488-MEK5 binding to MEKK3; actives lie on both sides; 0 = blocked by unlabeled MEK5, 100 = vehicle;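 active = binding response more than 3 SD above or below the average of its plate-row segment, actives on both sides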;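 note: Alexa488 bead fluorescence after subtracting the streptavidin-only scavenger bead signal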
Target sequence (Q99759 whole entry, looked up): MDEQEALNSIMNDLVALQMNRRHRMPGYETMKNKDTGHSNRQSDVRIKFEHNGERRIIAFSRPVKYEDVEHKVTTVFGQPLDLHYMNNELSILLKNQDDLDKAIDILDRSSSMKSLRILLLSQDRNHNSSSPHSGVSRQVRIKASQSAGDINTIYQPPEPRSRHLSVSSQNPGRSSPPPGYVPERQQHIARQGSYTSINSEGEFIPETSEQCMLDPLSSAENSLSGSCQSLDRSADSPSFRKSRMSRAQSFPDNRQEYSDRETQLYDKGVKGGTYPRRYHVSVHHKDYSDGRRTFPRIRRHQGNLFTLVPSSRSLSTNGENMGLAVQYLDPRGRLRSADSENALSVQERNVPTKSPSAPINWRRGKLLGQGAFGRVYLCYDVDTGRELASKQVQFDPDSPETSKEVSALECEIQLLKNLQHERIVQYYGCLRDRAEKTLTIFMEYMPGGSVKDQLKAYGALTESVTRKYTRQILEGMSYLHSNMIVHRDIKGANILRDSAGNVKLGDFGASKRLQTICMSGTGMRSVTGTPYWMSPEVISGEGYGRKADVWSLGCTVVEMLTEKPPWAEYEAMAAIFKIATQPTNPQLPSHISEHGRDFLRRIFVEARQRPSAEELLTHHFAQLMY
PREPL inhibitor – inhibits the human prolyl oligopeptidase-like enzyme; Q4J6C6; recombinant PREPL, fluorescence polarization activity-based probe; inhibition, % at 5.96 µM; 0.68% of 320,000 active; in the data active = inhibition above about 43%;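 note: 0% = enzyme with DMSO and 100% = wells lacking enzyme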
MEKK2mut PB1 HTS – signal of MEK5 binding to mutant human MEKK2 PB1 domain; bead flow cytometry, Alexa488-MEK5 binding to MEKK2 mutant; 0.35% of 290,000 active; percent response, % at 10 µM; in the data active = percent response above about 24%, passing the limit was not always enough
ATG4B confirm – ATG4B (human) inhibition, single-dose confirmed; shares compounds with ATG4B inh; ATG4B protease fluorescent substrate cleavage assay; inhibition, % at 8.33 µM; 92% of 320 active; in the data active = inhibition above about 39%
PLA2 counter – counter-screen for ATG4B inhibitors: human phospholipase A2; shares compounds with ATG4B inh; purified PLA2, NBD-C6-HPC fluorescence, 45 min; inhibition, % at 8.33 µM; 66% of 1,600 active; in the data active = inhibition above about 50%
* marks the source's active call; other numbers are inactive results; . = no result given. Compounds with a hit are over-represented: about 3.1% of the library has one in this group of screens.

SMILES	MEKK2 WT-MEK5	UBC13 inh	ATG4B inh	MEKK3 PB1 HTS	PREPL inhibitor	MEKK2mut PB1 HTS	PLA2 counter	others
COc1cc(/C=C/C(=O)O)cc(S(=O)(=O)Nc2cc(Cl)c(Cl)cc2Cl)c1OC	96	0	41*	100	-6	-5	7	ATG4B confirm=52*
O=C(C[C@H]1C/C=C\CC[C@H](Cc2ccc(F)cc2)C(=O)OC[C@H]2CCCN2C1=O)N[C@H](CO)Cc1ccccc1	.	-10	-15	.	34	.	.
CCOC(=O)/C(C#N)=C\c1cc(OC)c(OC)cc1[N+](=O)[O-]	98	-2	1	99	2	-8	.
Cc1ccc(Oc2cc(NC(=O)CCCn3nc([N+](=O)[O-])cc3C)cc([N+](=O)[O-])c2)cc1	125	3	67*	103	-6	2	65*
Cn1nc(C(=O)N2CCN(c3ccccn3)CC2)c2ccccc2c1=O	.	6	1	.	11	.	.
NC1=NC[C@H](Cc2ccccc2)N1CC1CCCCC1	105	4	3	102	6	1	.
COc1cc2nc(Nc3ccc(F)cc3)nc(N)c2cc1OC	133	19	-2	105	21	22	.
O=c1n(Cc2ccccc2)nc2n1-c1ccccc1SC2	89	8	38	94	2	-4	.
O=C1CCSc2c1ccc1ccccc21	.	.	0	.	.	.	.
COc1ccc(-c2cc(=Nc3ccc(C(=O)O)cc3)c3cc(C)ccc3o2)cc1	103	4	41*	103	-11	6	54*
Cc1ccc(CNS(=O)(=O)c2ccc(C(C)(C)C)cc2)n1C	99	-2	86*	98	18	0	89*
Cc1noc(C)c1NC(=O)N(C)C[C@H]1Oc2ccc(NC(=O)Nc3ccccc3)cc2C(=O)N([C@H](C)CO)C[C@@H]1C	.	-6	-5	.	5	.	.
Cc1ccc(C(C)C)c(OCc2nnc3n2CCCCC3)c1	96	7	15	91	-10	-2	.
Cn1cccc1C(=O)NC(=O)COC(=O)CC12CC3CC(CC(Br)(C3)C1)C2	98	-9	61*	101	10	0	73*
O=C(O)c1cc(NN=C2c3ccccc3-c3ccccc32)ccc1Cl	94	-10	45*	98	23	-4	39	ATG4B confirm=62*
COc1ccc(-c2cc(N)n(S(=O)(=O)c3ccc(F)cc3)n2)cc1OC	109	1	-8	104	-7	6	.
Oc1c(Br)cc(Br)cc1/C=N/n1c(-c2ccccc2)n[nH]c1=S	108	0	42*	107	2	7	9	ATG4B confirm=45*
O=C1/C(=C/c2cccs2)SC(=S)N1NS(=O)(=O)c1ccccc1	102	-12	-2	103	-5	1	.
COc1ccccc1OCCNC(=O)c1cccc(S(=O)(=O)NCc2ccccc2)c1	.	-2	-4	.	11	.	.
Oc1ccc(C2C(c3ccccc3)=NN=C(c3ccc(Cl)cc3)N2O)c(O)c1 (stereo not given)	96	-2	60*	94	6	-2	76*
COCCCn1c(=O)c2ccccc2n(Cc2ccc(C)cc2)c1=O	98	-5	4	102	6	1	.
Cc1ccc(/C=N/n2c(-c3ccc(Cl)cc3)n[nH]c2=S)o1	99	-8	6	106	-2	0	.
COc1ccc(-c2cc(C(F)(F)F)nc(SCc3cccc(C(=O)O)c3)n2)cc1	76	10	44*	71	17	-16	56*
CN(C)c1ccc(C=NCC2COc3ccccc3O2)cc1 (stereo not given)	105	-3	-2	106	1	-6	.
COc1c(Cl)cc(Cl)cc1CNc1ccc(S(N)(=O)=O)cc1	81	-3	82*	88	9	-12	85*
SMILES	MEKK2 WT-MEK5	UBC13 inh	ATG4B inh	MEKK3 PB1 HTS	PREPL inhibitor	MEKK2mut PB1 HTS	PLA2 counter	others
COc1ccc(/C=C/C(=O)C2C(=O)C=C(C)OC2=O)cc1O (stereo not given)	111	10	-4	106	3	12	.
CC(=O)c1cccc(NC(=O)C2C3C=CC(C3=C(c3ccccc3)c3ccccc3)C2C(=O)O)c1 (stereo not given)	82	-10	79*	81	-7	-7	90*
COc1ccccc1OCc1ccc(C(=O)n2nc(C)c(Cl)c2C)o1	102	-12	75*	104	0	2	77*
COc1ccccc1N1CCN(Cc2nc(N)nc(Nc3ccc(C)c(Cl)c3)n2)CC1	117	-2	-16	104	29	7	.
O=C(COc1ccc(C(=O)c2ccccc2)cc1)NCC1CCCCC1	88	2	46*	84	-2	-4	14
S=C(NCc1ccccc1)NCc1cccc(CNC(=S)NCc2ccccc2)c1	105	6	68*	86	-10	-3	77*
Cc1cc(/C=C2\NC(=O)N(Cc3ccc(Cl)cc3)C2=O)c(C)n1C	61	.	30	69	24	-2	.
Cc1ccccc1NC(=O)Cc1nc(COC(=O)c2ncc(Cl)c(Cl)c2Cl)cs1	.	.	10	.	.	.	.
Cc1ccc(C(=O)Nc2ncc(Cc3ccccc3)s2)o1	107	6	43*	101	-7	5	64*
O=C(O)COc1cccc(NC(=O)c2ccccc2)c1	106	-2	-7	105	8	4	.
COc1cc(/C=C/C(=O)NCCn2c(C)cc3ccccc32)cc(OC)c1OC	98	23	-13	115	17	11	.
O=C1CCCC2=C1C1(CCCC1)N=C(Nc1nc3ccccc3s1)N2	105	23	75*	100	2	4	9
Cc1ccc(-c2cc(-c3ccccc3[N+](=O)[O-])[nH]n2)c(O)c1	.	0	61*	.	11	.	75*
O=C(CSc1ccc(Cl)cc1)Nc1ccccc1Oc1ccccc1	111	1	40*	98	-2	7	15
O=C(Oc1ccc(-c2ccccc2)cc1)c1ccco1	.	.	2	.	.	.	.
CC1(C)C(/C=C/C=C/C=C/C=C2\N(CCCCS(=O)(=O)O)c3ccc4ccccc4c3C2(C)C)=[N+](CCCCS(=O)(=O)[O-])c2ccc3ccccc3c21	.	-74	90*	.	-27	.	95*
CCOC(=O)c1c(N2C(=O)Nc3cc(Cl)c(Cl)cc3N2O)sc2c1CCCCC2	112	-6	77*	108	21	9	92*
